# Reference: PubChem BioAssay (EPA / NIEHS)
# Results filed as inconclusive are left out. The source made the active and inactive calls. Rule for the calls: active = hit-call score of the fitted dose curve at least 0.9, where 1 is the maximum; inconclusive = response in the unintended direction; inactive = score below 0.9.
# Key:
# [1] = molecular target: rat Serotonin, 5-Hydroxytryptamine Receptor 1 (5HT1), Non-Selective Binding, Htr1a (gene 24473) (UniProt P19327); test: NVS_GPCR_r5HT1_NonSelective: NovaScreen (NVS) G Protein-Coupled Receptor Assay for rat Serotonin, 5-Hydroxytryptamine Receptor 1 (5HT1), Non-Selective Binding (AID 2283286)
# Outline: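 Binding of a radioligand to rat cortex membranes is read by filtration and scintillation counting after 1 h. Compounds were screened at 25 uM in duplicate. Actives were then titrated to a top of 50 uM. DMSO is the baseline.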
# [2] = test system: 5-hydroxytryptamine receptor 2C (pig); test: NVS_GPCR_p5HT2C: NovaScreen (NVS) G Protein-Coupled Receptor Assay for pig Serotonin, 5-Hydroxytryptamine Receptor 2C (5HT2C) (AID 2283288)
# Outline: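 Radioligand displacement on membranes from pig choroid plexus, detected by filter scintillation counting after 1 h. Tested first at a single 25 uM in duplicate, then in concentration-response for actives; DMSO served as baseline.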
# [3] = molecular target: rat Adrenergic Receptor, Beta (Adrb), Non-selective Binding, Adrb1 (gene 24925) (UniProt P18090); test: NVS_GPCR_rAdrb_NonSelective: NovaScreen (NVS) G Protein-Coupled Receptor Assay for rat Adrenergic Receptor, Beta (Adrb), Non-selective Binding (AID 2283298)
# Outline: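 Rat cortical membranes incubated 1 h with beta-adrenergic radioligand and test chemical; bound ligand measured by filtration and scintillation counting. Screen at 25 uM duplicate, then concentration series with 50 uM maximum; loss of signal versus DMSO.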
# [4] = test system: guinea pig Atrionatriuretic Peptide Receptor A (ANPA), gene 100135578; test: NVS_GPCR_gANPA: NovaScreen (NVS) G Protein-Coupled Receptor Assay for guinea pig Atrionatriuretic Peptide Receptor A (ANPA) (AID 2283291)
# Outline: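 Displacement of specific radioligand from guinea pig cerebellum membranes was read by scintillation after 1 h. A duplicate single-point screen at 25 uM was followed by a concentration series up to 50 uM, analysed relative to DMSO.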
# [5] = test system: rat Adrenergic, Alpha 1B Receptor (Adra1B), gene 24173; test: NVS_GPCR_rAdra1B: NovaScreen (NVS) G Protein-Coupled Receptor Assay for rat Adrenergic, Alpha 1B Receptor (Adra1B) (AID 2283297)
# Outline: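 Filter-binding radioligand competition on membranes from rat liver, read after 1 h by scintillation counting. Single-concentration duplicate screen at 25 uM, followed by concentration-response on actives, normalised to DMSO.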
# [6] = molecular target: mouse Cholecystokinin, CCK2 Receptor (CCKB), Cckbr (gene 12426) (UniProt P56481); test: NVS_GPCR_mCKKBCentral: NovaScreen (NVS) G Protein-Coupled Receptor Assay for mouse Cholecystokinin, CCK2 Receptor (CCKB) (AID 2283293)
# Description: NVS_GPCR_mCKKBCentral is a biochemical, single-readout assay that uses extracted gene-proteins from Mouse forebrain membranes in a tissue-based cell-free assay. Measurements were taken 2 hours after chemical dosing in a 96-well plate.NVS_GPCR_mCKKBCentral is one of one assay component(s) measured or calculated from the NVS_GPCR_mCKKBCentral assay. It is designed to make measurements of radioligand binding, a form of binding reporter, as detected with scintillation counting signals by Filter-based radiodetection technology.Data from the assay component NVS_GPCR_mCKKBCentral was analyzed into 1 assay endpoint. This assay endpoint, NVS_GPCR_mCKKBCentral, was analyzed in the positive analysis fitting direction relative to DMSO as the negative control and baseline of activity. Using a type of binding reporter, loss-of-signal activity can be used to understand changes in the binding as they relate to the gene Cckbr. Furthermore, this assay endpoint can be referred to as a primary readout, because the performed assay has only produced 1 assay endpoint. To generalize the intended target to other relatable targets, this assay endpoint is annotated to the gpcr intended target family, where the subfamily is rhodopsin-like receptor. […]
# [7] = molecular target: rat Adrenergic Receptor, Alpha 2 (Adra2), Non-selective Binding, Adra2a (gene 25083) (UniProt P22909); test: NVS_GPCR_rAdra2_NonSelective: NovaScreen (NVS) G Protein-Coupled Receptor Assay for rat Adrenergic Receptor, Alpha 2 (Adra2), Non-selective Binding (AID 2283299)
# Outline: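 Filter-based scintillation counting of radioligand binding to rat cortical membrane receptors, measured 1.25 hours post-dosing; loss of signal versus DMSO indicates displacement. Initial single-concentration duplicate at 25 uM, then concentration series.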
# [8] = molecular target: rat Gamma-Aminobutyric Acid Type B Receptor (GABBR), Gabbr1 (gene 81657) (UniProt Q9Z0U4); test: NVS_GPCR_rGABBR: NovaScreen (NVS) G Protein-Coupled Receptor Assay for rat Gamma-Aminobutyric Acid Type B Receptor (GABBR) (AID 2283301)
# Outline: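 Rat cortical membrane preparation, competitive radioligand binding for 1 h with filtration and scintillation readout. Actives from duplicate single-point 25 uM screening proceeded to concentration series with 50 uM top concentration.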
# [9] = molecular target: rat Glutamate Metabotropic Receptor 5 (MGluR5), Grm5 (gene 24418) (UniProt P31424); test: NVS_GPCR_rmMGluR5: NovaScreen (NVS) G Protein-Coupled Receptor Assay for rat Glutamate Metabotropic Receptor 5 (MGluR5) (AID 2283307)
# Description: NVS_GPCR_rmMGluR5 is a biochemical, single-readout assay that uses extracted gene-proteins from Rat whole brain in a tissue-based cell-free assay. Measurements were taken 1.5 hours after chemical dosing in a 48-well plate.NVS_GPCR_rmMGluR5 is one of one assay component(s) measured or calculated from the NVS_GPCR_rmMGluR5 assay. It is designed to make measurements of radioligand binding, a form of binding reporter, as detected with scintillation counting signals by Filter-based radiodetection technology.Data from the assay component NVS_GPCR_rmMGluR5 was analyzed into 1 assay endpoint. This assay endpoint, NVS_GPCR_rmMGluR5, was analyzed in the positive analysis fitting direction relative to DMSO as the negative control and baseline of activity. Using a type of binding reporter, loss-of-signal activity can be used to understand changes in the binding as they relate to the gene Grm5. Furthermore, this assay endpoint can be referred to as a primary readout, because the performed assay has only produced 1 assay endpoint. To generalize the intended target to other relatable targets, this assay endpoint is annotated to the gpcr intended target family, where the subfamily is metabotropic glutamate receptor. […]
# Chain of rat Serotonin, 5-Hydroxytryptamine Receptor 1 (5HT1), Non-Selective Binding, Htr1a (gene 24473) (P19327 whole entry, looked up): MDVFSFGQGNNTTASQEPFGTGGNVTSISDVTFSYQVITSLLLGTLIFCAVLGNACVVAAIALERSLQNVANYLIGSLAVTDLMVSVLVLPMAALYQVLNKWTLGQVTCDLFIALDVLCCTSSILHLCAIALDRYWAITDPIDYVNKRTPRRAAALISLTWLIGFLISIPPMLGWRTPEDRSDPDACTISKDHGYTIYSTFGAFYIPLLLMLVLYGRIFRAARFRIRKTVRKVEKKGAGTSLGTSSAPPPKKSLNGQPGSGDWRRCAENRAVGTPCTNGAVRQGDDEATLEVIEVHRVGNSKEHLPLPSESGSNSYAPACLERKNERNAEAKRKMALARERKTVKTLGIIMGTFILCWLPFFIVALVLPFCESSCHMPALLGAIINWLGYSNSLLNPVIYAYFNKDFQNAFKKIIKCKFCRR
# Chain of rat Adrenergic Receptor, Alpha 2 (Adra2), Non-selective Binding, Adra2a (gene 25083) (P22909 whole entry, looked up): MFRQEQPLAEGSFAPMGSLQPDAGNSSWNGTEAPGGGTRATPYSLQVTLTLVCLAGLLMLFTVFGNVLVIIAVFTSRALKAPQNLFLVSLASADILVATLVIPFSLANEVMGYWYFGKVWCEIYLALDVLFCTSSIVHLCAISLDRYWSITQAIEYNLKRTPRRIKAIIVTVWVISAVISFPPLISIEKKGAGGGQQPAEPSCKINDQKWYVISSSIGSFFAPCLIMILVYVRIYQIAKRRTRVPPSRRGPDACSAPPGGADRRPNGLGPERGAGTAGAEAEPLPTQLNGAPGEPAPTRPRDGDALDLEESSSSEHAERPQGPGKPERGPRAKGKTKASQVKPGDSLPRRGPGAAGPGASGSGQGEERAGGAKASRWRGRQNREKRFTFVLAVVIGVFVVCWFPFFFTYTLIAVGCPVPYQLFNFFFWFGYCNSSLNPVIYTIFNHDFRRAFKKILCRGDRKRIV
# Chain of rat Adrenergic Receptor, Beta (Adrb), Non-selective Binding, Adrb1 (gene 24925) (P18090 whole entry, looked up): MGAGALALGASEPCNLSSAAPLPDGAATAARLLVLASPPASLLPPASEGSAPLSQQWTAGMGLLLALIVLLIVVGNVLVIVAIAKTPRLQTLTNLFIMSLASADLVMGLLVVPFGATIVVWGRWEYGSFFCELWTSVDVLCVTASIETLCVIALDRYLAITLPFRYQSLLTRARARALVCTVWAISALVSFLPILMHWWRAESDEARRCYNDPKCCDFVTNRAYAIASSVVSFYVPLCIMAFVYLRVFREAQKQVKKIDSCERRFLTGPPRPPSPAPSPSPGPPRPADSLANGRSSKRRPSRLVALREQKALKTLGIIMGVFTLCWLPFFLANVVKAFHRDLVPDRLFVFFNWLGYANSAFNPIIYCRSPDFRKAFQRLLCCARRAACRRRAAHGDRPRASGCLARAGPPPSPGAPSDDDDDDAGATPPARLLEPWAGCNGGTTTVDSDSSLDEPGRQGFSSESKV
# Chain of rat Gamma-Aminobutyric Acid Type B Receptor (GABBR), Gabbr1 (gene 81657) (Q9Z0U4 whole entry, looked up): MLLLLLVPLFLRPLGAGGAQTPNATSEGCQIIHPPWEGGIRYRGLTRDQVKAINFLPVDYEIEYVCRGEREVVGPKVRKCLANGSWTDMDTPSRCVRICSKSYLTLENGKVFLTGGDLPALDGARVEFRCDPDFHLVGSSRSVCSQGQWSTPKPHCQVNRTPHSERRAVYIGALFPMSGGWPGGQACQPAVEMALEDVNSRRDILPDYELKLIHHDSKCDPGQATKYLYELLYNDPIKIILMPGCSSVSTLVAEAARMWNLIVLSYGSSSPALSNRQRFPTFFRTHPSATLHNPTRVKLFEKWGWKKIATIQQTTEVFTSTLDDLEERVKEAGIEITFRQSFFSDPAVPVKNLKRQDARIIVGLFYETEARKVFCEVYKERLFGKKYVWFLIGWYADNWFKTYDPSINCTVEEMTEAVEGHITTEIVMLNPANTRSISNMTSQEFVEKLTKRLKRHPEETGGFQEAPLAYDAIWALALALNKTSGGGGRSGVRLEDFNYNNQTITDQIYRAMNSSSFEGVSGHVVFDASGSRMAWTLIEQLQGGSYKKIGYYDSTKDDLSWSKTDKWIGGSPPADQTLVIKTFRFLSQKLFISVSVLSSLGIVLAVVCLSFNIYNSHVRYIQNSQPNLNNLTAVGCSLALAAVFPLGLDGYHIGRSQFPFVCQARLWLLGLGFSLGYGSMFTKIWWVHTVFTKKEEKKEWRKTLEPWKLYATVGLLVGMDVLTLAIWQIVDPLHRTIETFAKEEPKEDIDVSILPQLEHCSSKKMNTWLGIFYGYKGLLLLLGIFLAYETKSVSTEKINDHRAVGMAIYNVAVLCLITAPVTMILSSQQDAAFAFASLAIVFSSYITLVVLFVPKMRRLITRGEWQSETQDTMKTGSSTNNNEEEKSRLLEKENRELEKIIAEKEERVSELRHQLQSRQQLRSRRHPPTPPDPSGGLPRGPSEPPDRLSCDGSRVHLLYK
# Chain of mouse Cholecystokinin, CCK2 Receptor (CCKB), Cckbr (gene 12426) (P56481 whole entry, looked up): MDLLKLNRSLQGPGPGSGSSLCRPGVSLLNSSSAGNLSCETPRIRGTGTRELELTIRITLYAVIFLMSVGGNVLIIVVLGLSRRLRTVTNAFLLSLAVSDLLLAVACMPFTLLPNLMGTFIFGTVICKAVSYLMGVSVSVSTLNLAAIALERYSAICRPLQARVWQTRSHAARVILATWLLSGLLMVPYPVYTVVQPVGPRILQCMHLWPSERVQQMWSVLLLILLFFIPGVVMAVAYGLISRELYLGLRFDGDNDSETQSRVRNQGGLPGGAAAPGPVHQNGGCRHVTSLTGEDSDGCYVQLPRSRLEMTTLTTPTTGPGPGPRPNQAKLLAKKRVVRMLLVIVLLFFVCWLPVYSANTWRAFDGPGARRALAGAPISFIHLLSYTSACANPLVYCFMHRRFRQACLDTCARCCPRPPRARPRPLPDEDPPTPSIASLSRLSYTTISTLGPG
# Chain of rat Glutamate Metabotropic Receptor 5 (MGluR5), Grm5 (gene 24418) (P31424 whole entry, looked up): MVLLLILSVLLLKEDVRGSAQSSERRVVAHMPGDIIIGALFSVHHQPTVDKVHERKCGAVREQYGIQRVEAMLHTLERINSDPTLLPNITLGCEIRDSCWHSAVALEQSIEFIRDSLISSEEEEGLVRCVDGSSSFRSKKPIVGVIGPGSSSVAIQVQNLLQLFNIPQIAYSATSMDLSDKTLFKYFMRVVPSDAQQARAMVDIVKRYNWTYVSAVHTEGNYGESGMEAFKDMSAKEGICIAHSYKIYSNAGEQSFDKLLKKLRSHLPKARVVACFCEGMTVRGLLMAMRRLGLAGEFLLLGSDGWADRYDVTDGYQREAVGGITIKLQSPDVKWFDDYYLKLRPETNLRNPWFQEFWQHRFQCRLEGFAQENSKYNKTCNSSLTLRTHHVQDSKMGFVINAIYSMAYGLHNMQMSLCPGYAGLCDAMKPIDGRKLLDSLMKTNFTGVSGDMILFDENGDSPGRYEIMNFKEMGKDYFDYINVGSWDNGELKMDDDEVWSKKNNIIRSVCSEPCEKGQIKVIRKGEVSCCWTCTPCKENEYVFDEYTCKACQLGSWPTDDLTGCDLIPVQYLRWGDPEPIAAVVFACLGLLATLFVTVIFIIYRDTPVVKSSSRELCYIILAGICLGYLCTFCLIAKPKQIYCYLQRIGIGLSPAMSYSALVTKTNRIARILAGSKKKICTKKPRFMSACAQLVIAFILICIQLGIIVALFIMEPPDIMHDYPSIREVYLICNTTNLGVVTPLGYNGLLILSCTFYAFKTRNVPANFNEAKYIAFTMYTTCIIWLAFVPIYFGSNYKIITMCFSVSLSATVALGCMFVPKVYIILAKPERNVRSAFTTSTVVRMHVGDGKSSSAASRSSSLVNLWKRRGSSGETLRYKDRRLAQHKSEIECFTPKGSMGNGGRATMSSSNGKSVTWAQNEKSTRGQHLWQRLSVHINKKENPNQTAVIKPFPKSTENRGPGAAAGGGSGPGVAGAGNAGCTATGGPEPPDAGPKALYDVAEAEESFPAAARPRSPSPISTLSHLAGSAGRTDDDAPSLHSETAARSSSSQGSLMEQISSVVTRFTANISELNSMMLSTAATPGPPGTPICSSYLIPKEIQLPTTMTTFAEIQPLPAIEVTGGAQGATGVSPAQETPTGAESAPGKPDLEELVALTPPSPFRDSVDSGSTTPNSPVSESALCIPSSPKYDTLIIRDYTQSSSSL
smiles,measurement,setting,value
CCCCNC(=O)OCC#CI,outcome,[1],inactive
CN(C)C(=S)SSC(=S)N(C)C,outcome,[1],inactive
CON(C)C(=O)Nc1ccc(Cl)c(Cl)c1,AC50,[2],25 µM (active)
same,outcome,[3],inactive
C=CCC1=C(C)C(OC(=O)C2C(C=C(C)C)C2(C)C)CC1=O (stereo not given),outcome,[2],inactive
COC(=O)C=C(C)OP(=O)(OC)OC,outcome,[4],inactive
Fc1ccc(Oc2ccnc3cc(Cl)cc(Cl)c23)cc1,outcome,[4],inactive
same,outcome,[5],inactive
C#CCOS(=O)OC1CCCCC1Oc1ccc(C(C)(C)C)cc1 (stereo not given),outcome,[6],inactive
CCOP(=S)(OCC)SCn1c(=O)oc2cc(Cl)ccc21,outcome,[5],inactive
CCNc1nc(Cl)nc(NCC)n1,outcome,[3],inactive
CC1COC(Cn2cncn2)(c2ccc(Oc3ccc(Cl)cc3)cc2Cl)O1 (stereo not given),AC50,[7],2.28 µM (active)
O=C(Nc1ccccc1)Nc1ccnc(Cl)c1,AC50,[7],9.64 µM (active)
COc1nc(C)nc(NC(=O)NS(=O)(=O)c2ccccc2Cl)n1,outcome,[8],inactive
CCCCOC(=O)c1ccccc1C(=O)OCCCC,outcome,[9],inactive
